Data published in PubChem BioAssay.
Inconclusive results are not listed. Active and inactive are the calls of the source. Rule as the data show it, unless noted: active = inhibition above about 80%; inactive = the rest.

Experiments:
[1] = growth inhibition of DIPG glioma cells, dose response, cell-based, SU-DIPG-XVII, MIPE5.0, CellTiter-Glo, qHTS (AID 1347060; cut-off not given, nearly all actives have AC50 up to about 26 µM;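 also: cells exposed to compound for 48 hours before viability readout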); conditions: SU-DIPG-XVII viability, CellTiter-Glo ATP luminescence
[2] = growth inhibition of DIPG glioma cells, dose response, cell-based, SU-DIPG-XIII, MIPE5.0, CellTiter-Glo, qHTS (AID 1347064; cut-off not given, nearly all actives have AC50 up to about 23 µM;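 also: cells exposed to compound for 48 hours before the viability read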); conditions: SU-DIPG-XIII viability, CellTiter-Glo ATP luminescence
[3] = viability loss in pontine glioma line – cell-based, SU-DIPG-XXV, MIPE5.0, CellTiter-Glo, qHTS, dose response (AID 1347065; cut-off not given, nearly all actives have AC50 up to about 26 µM;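 also: cells exposed to compound for 48 hours before ATP readout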); conditions: CellTiter-Glo ATP luminescence
[4] = JHH-DIPG-1 glioma cell viability, MIPE5.0 library, CellTiter-Glo luminescence, qHTS (AID 1347067; cut-off not given, nearly all actives have AC50 up to about 26 µM;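 also: cells exposed to compound for 48 hours before readout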); conditions: JHH-DIPG-1 glioma viability, CellTiter-Glo ATP luminescence
[5] = SU-DIPG-XXV glioma cell viability, MIPE5.0 library, qHTS (AID 1347068; cut-off not given, nearly all actives have IC50 up to about 30 µM)
[6] = LFS_MB_P medulloblastoma growth inhibition, cell-based, chromothripsis tumors, cisplatin or BGB combos (AID 1671449); conditions: LFS_MB_P medulloblastoma cells;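 also: cells exposed for 96 hours; 0% = vehicle DMSO and 100% = killing by high DMSO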
[7] = HDN33 neuroblastoma growth inhibition, cell-based, chromothripsis tumors, cisplatin or BGB combos (AID 1671450); conditions: HDN33 neuroblastoma cells, stronger effect = higher value;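 also: cells exposed to compound for four days; 0% = vehicle DMSO and 100% = cell killing by high DMSO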
[8] = ICB984 medulloblastoma cell growth inhibition, synergistic combos for chromothripsis tumors, cisplatin or BGB combos (AID 1671451; call rule not given here;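 also: cells exposed for 96 hours before readout; 0% = vehicle DMSO and 100% = killing by high DMSO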); conditions: ICB984 medulloblastoma cells, drug combinations, stronger effect = higher value
[9] = LFS_MB_1R medulloblastoma cell growth inhibition, synergistic combos for chromothripsis tumors, cisplatin or BGB combos (AID 1671452); conditions: LFS_MB_1R medulloblastoma cells, stronger effect = higher value;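 also: cells exposed for 96 hours before readout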
[10] = HTB85 osteosarcoma cell growth inhibition, synergistic combos for chromothripsis tumors, BGB or cisplatin IC20 combos (AID 1671453); conditions: HTB85 osteosarcoma cells, drug combinations, stronger effect = higher value;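 also: cells exposed for 96 hours before readout; 0% = vehicle DMSO and 100% = high DMSO killing control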
[11] = CRL2098 osteosarcoma cell growth inhibition, synergistic combos for chromothripsis tumors, BGB or cisplatin IC20 combos (AID 1671454); conditions: CRL2098 osteosarcoma cells, drug combinations, stronger effect = higher value;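 also: cells exposed for 96 h before readout; 0% = vehicle DMSO and 100% = killing by high DMSO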
[12] = HD-MB03 medulloblastoma cell growth inhibition, synergistic combos for chromothripsis tumors, BGB or cisplatin IC20 combos (AID 1671455; in the data active = inhibition above about 83%;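 also: 0% = vehicle DMSO and 100% = high DMSO as cytotoxic control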); conditions: HD-MB03 medulloblastoma cells, stronger effect = higher value
[13] = UWB1.289 ovarian carcinoma cell growth inhibition, synergistic combos for chromothripsis tumors, BGB or cisplatin combos (AID 1671456); conditions: UWB1.289 ovarian carcinoma cells, stronger effect = higher value;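 also: cells exposed to compound for four days; 0% = vehicle DMSO and 100% = killing by high DMSO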
[14] = MDA-MB-436 breast carcinoma cell growth inhibition, synergistic combos for chromothripsis tumors, BGB or cisplatin combos (AID 1671458; call rule not given here;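 also: cells exposed for 96 hours; 0% = vehicle DMSO and 100% = killing by high DMSO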); conditions: MDA-MB-436 breast carcinoma growth inhibition, drug combinations, stronger effect = higher value
[15] = growth inhibition of BT084 medulloblastoma cells, cell-based, ICGC_MB145, cisplatin and BGB IC40 combos (AID 1671461); conditions: drug combinations, stronger effect = higher value;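 also: cells exposed to drugs for 96 hours; 0% = vehicle DMSO and 100% = high DMSO full killing control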
[16] = growth inhibition of RCMB18 medulloblastoma cells, cell-based, cisplatin and BGB IC40 combos (AID 1671462); conditions: stronger effect = higher value;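 also: cells exposed to compound for four days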
[17] = growth inhibition of CRL1545 osteosarcoma cells, cell-based, cisplatin and BGB IC20 combos (AID 1671464); conditions: stronger effect = higher value;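 also: cells exposed to compound for 96 hours before readout; 0% = vehicle DMSO and 100% = high DMSO killing control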
[18] = measured here: combination with BGB IC40, at 0.05 µM
[19] = measured here: with BGB IC20 combination, at 0.5 µM
[20] = measured here: with cisplatin IC20 combination, at 0.5 µM
[21] = measured here: combination with cisplatin, at 0.5 µM

SMILES: CC(=O)[C@]1(N)Cc2c(O)c3c(c(O)c2[C@@H](O[C@H]2C[C@H](O)[C@H](O)CO2)C1)C(=O)c1ccccc1C3=O
- AC50 [1]: 16.6 µM (active)
- AC50 [2]: 16.6 µM (active)
- AC50 [3]: 20.9 µM (active)
- AC50 [4]: 16.6 µM (active)
- outcome [5]: inactive
- inhibition ([6]; at 0.5 µM, stronger effect = higher value): -12.9% (inactive)
- inhibition ([6]; measured here: combination with BGB IC20, at 0.005 µM): -16.8%
- inhibition ([6]; measured here: combination with BGB IC40, at 0.005 µM): -30.9%
- inhibition [6, 18]: -51.9%
- inhibition ([6]; measured here: combination with cisplatin, at 0.5 µM, stronger effect = higher value): -19.4%
- inhibition ([6]; measured here: combination with cisplatin, at 5 µM, stronger effect = higher value): 104%
- inhibition ([7]; BGB combo, at 5 µM): 96.4%
- inhibition ([7]; at 0.5 µM): -0.33% (inactive)
- inhibition ([7]; cisplatin combo, at 5 µM): 97.3%
- inhibition [7, 19]: 0.353%
- inhibition [7, 20]: -4.83%
- inhibition ([7]; single agent, at 5 µM): 98.2%
- inhibition ([8]; BGB IC20 combo, at 0.005 µM): 2.76%
- inhibition ([8]; BGB IC40 combo, at 0.005 µM): -3.55%
- inhibition ([8]; BGB IC40 combo, at 0.05 µM): 86.2%
- inhibition ([8]; at 0.5 µM): -21.5% (inactive)
- inhibition ([8]; cisplatin combo, at 0.05 µM): 85.8%
- inhibition ([8]; cisplatin combo, at 0.5 µM): -10.1%
- inhibition ([8]; cisplatin combo, at 5 µM): -12.5%
- inhibition ([8]; measured here: 5 uM single agent, at 5 µM): -13.2%
- inhibition ([9]; at 0.5 µM): -7.63% (inactive)
- inhibition [9, 18]: -7.53%
- inhibition [9, 21]: -2.7%
- inhibition ([9]; measured here: combination with cisplatin, at 5 µM): 81.1%
- inhibition ([10]; at 0.5 µM): -1.28% (inactive)
- inhibition ([10]; measured here: with BGB IC20, at 0.5 µM): 3.02%
- inhibition ([10]; measured here: with BGB IC20, at 5 µM): 79.1%
- inhibition ([10]; measured here: with cisplatin IC20, at 0.5 µM): -5.97%
- inhibition ([10]; measured here: with cisplatin IC20, at 5 µM): 82.6%
- inhibition ([10]; single agent, at 5 µM): 81.3%
- inhibition ([11]; at 0.5 µM): -28.4% (inactive)
- inhibition ([11]; measured here: combination with BGB at IC20, at 0.5 µM): -13.2%
- inhibition ([11]; measured here: combination with cisplatin at IC20, at 0.5 µM): -55.8%
- inhibition ([12]; at 0.5 µM): -4.21% (inactive)
- inhibition ([12]; measured here: combo with BGB at IC20, at 0.5 µM): 5.01%
- inhibition ([12]; measured here: combo with cisplatin at IC20, at 0.5 µM): -12.8%
- inhibition ([13]; at 0.5 µM): 13.8% (inactive)
- inhibition ([13]; measured here: inhibition with BGB combination, at 0.05 µM): -13.2%
- inhibition ([13]; measured here: inhibition with cisplatin combination, at 0.05 µM): 8.23%
- inhibition ([14]; at 0.5 µM): -0.11% (inactive)
- inhibition ([14]; measured here: BGB combination, at 0.5 µM): -3.77%
- inhibition ([14]; measured here: BGB combination, at 5 µM): 73.9%
- inhibition ([14]; measured here: cisplatin combination, at 0.5 µM): -8.99%
- inhibition ([14]; measured here: cisplatin combination, at 5 µM): 84%
- inhibition ([15]; at 0.5 µM): 22.6% (inactive)
- inhibition ([15]; cisplatin combination, at 0.5 µM): -12.8%
- inhibition ([15]; cisplatin combination, at 5 µM): 84.4%
- inhibition ([15]; measured here: BGB IC40 combination 0.05 uM, at 0.05 µM): -38.7%
- inhibition ([15]; single agent, at 5 µM): 86.5%
- inhibition ([16]; at 0.5 µM): 9% (inactive)
- inhibition ([16]; cisplatin combo, at 5 µM): 89.6%
- inhibition ([16]; measured here: BGB IC40 combination, at 0.05 µM): -27.7%
- inhibition [16, 21]: 31.1%
- inhibition ([16]; single agent, at 5 µM): 89.9%
- inhibition ([17]; at 0.5 µM): 20% (inactive)
- inhibition [17, 19]: -1.69%
- inhibition [17, 20]: 29.7%
- inhibition ([17]; single agent, at 0.05 µM): 22.1%
- inhibition ([17]; single agent, at 5 µM): 90.1%
